An excerpt weighted towards active compounds, which were near 6.7% of everything screened.
C diff growth – blocks growth of Clostridium difficile; Clostridium difficile clinical isolate growth, OD600, 24 h; active compounds read low; actives 0.25% (n = 86,000); AID 1259249; growth activity, negative = inhibition, % at 16 µg/mL (by protocol);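 active means mean growth activity at or below -80% and every replicate also at or below -80%; inconclusive means mean at or below -80% but some replicate above -80%; inactive means mean growth activity above -80%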;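 further: 0% = DMSO wells and -100% = levofloxacin 16 µg/mL wells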
Pf Dd2 inh – P. falciparum Dd2 growth inhibition | SYBR Green, 72 h; active compounds read low | activity change, % at 10 µM | actives 2.3% (n = 94,000) | AID 1159554; in the data active means activity change below about -80%; inconclusive means no clear call, values can overlap the other calls
T cruzi growth-1 – blocks T. cruzi growth in NIH3T3 culture. T. cruzi beta-gal in NIH3T3, GalScreen luminescence, 90 h. inhibition, % at 8.34 µM. actives 5.9% (n = 77,000);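 active means mean inhibition above about 93%, with at least 55% of replicates each passing it, limit read from the data, passing the limit was not always enough; inconclusive means only one of those two conditions holds; inactive means neither condition holds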
T cruzi growth-2 – blocks T. cruzi growth in NIH3T3 host cells; actives 72% (n = 5,600); shares compounds with T cruzi growth-1; T. cruzi beta-gal in NIH3T3, GalScreen luminescence, 90 h; inhibition, % at 8.35 µM;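 active means mean replicate inhibition above about 95% and at least 55% of replicates individually reaching it, limit read from the data; inconclusive means only one of the two criteria is met; inactive means neither criterion is met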
T cruzi growth-3 – blocks T. cruzi growth in NIH3T3 host cells | shares compounds with T cruzi growth-1 | T. cruzi beta-gal in NIH3T3, GalScreen luminescence, 90 h | inhibition, % at 2.09 µM | actives 21% (n = 5,600) | AID 651740;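 active means mean inhibition above about 95%, with at least 55% of replicates also reaching it, limit read from the data; inconclusive means meets just one of the two conditions; inactive means meets neither condition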;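 further: plate controls were neutral control median for no effect and positive control median for full effect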
NIH3T3 tox – kills mouse NIH/3T3 fibroblasts; shares compounds with T cruzi growth-1; NIH/3T3 viability, CellTiter-Glo ATP luminescence, 90 h; cytotoxicity (signal decrease), % at 8.35 µM; actives 14% (n = 5,600); AID 651742;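 active means mean signal decrease across replicates above about 35% based on untreated-well scatter, with enough replicates individually passing, limit read from the data; inconclusive means no rule stated though some were filed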;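 further: 0% = median of neutral control wells and 100% = median of positive control wells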
3T3 cytotox 2 – NIH/3T3 (mouse) viability loss. NIH/3T3 viability, CellTiter-Glo ATP luminescence, 90 h. AID 651744. inhibition, % at 24.9 µM. shares compounds with T cruzi growth-1. actives 56% (n = 5,600);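 active means mean loss of cell viability signal at or above a set limit, and enough replicates individually reaching it; inconclusive means meets only the mean limit or only the replicate share; inactive means meets neither condition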;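 further: 0% = median of neutral control wells and 100% = median of positive control wells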
Starred values were filed as active, the others as inactive; ? = inconclusive; / = not tested or not shown.

SMILES	C diff growth	Pf Dd2 inh	T cruzi growth-1	T cruzi growth-2	T cruzi growth-3	NIH3T3 tox	3T3 cytotox 2
CCC(=O)N[C@@H]1C=C[C@H](CC(=O)NCC2CC2)O[C@@H]1CO	-2	49	/	/	/	/	/
Cc1noc(C)c1S(=O)(=O)Nc1ccc2c(c1)C(=O)N([C@@H](C)CO)C[C@@H](C)[C@@H](CN(C)Cc1ccc(C(=O)O)cc1)OCCCC[C@H](C)O2	5	3	-25	/	/	/	/
C[C@H]1CN([C@@H](C)CO)S(=O)(=O)c2ccc(C3=CCCCC3)cc2O[C@H]1CN(C)C(=O)c1ccncc1	2	-49	74	/	/	/	/
Cc1noc(C)c1S(=O)(=O)Nc1ccc2c(c1)C(=O)N([C@@H](C)CO)C[C@H](C)[C@H](CN(C)Cc1ccc(C(F)(F)F)cc1)OCCCC[C@@H](C)O2	-5	-47	101*	104*	86	-4	3
Cc1cccc(S(=O)(=O)N2CC[C@@H]3[C@H]2c2cc(C#Cc4cccnc4)ccc2N[C@@H]3CO)c1	-2	-25	61	/	/	/	/
Cc1ccccc1S(=O)(=O)N[C@@H]1CC[C@@H](CCn2cc(-c3ccccc3)nn2)O[C@@H]1CO	1	-36	-6	/	/	/	/
CC(C)CC#Cc1ccc2c(c1)O[C@H](CN(C)Cc1ccc3c(c1)OCO3)[C@H](C)CN([C@@H](C)CO)S2(=O)=O	22	-55	96*	?	107*	-7	106*
CCCN(C)C[C@@H]1Oc2cc(C#CC3CCCC3)ccc2S(=O)(=O)N([C@@H](C)CO)C[C@@H]1C	4	-79	99*	113*	91	23	104*
C[C@H]1CN([C@@H](C)CO)C(=O)c2c(c3ccccc3n2C)-c2ccccc2CO[C@H]1CN(C)C(=O)Cc1ccccc1	-1	-70	30	/	/	/	/
Cc1noc(C)c1S(=O)(=O)Nc1ccc2c(c1)C(=O)N([C@@H](C)CO)C[C@H](C)[C@H](CN(C)Cc1ccc(C(F)(F)F)cc1)OCCCC[C@H](C)O2	/	-43	100*	96*	67	15	105*
C/C=C/c1ccc([C@@H]2[C@H](C#N)N(c3ncc(CC)s3)[C@H]2CO)cc1	3	41	94	/	/	/	/
O=C(Nc1ccc2c(c1)[C@H]1C[C@@H](CC(=O)N3CCc4ccccc4C3)O[C@@H](CO)[C@H]1O2)C1CCOCC1	0	11	-31	/	/	/	/
COc1ccc(S(=O)(=O)N(C)C[C@@H]2Oc3ccc(N(C)C)cc3C(=O)N([C@@H](C)CO)C[C@H]2C)cc1	1	-3	27	/	/	/	/
COc1ccc(S(=O)(=O)Nc2ccc3c(c2)C(=O)N([C@@H](C)CO)C[C@@H](C)[C@@H](CN(C)C(=O)c2ccccc2)OCCCC[C@@H](C)O3)cc1	0	-20	17	/	/	/	/
CC(C)C#Cc1ccc2c(c1)O[C@@H](CN(C)Cc1ccccn1)[C@@H](C)CN([C@H](C)CO)S2(=O)=O	17	-4	79	/	/	/	/
C[C@H](CO)N1C[C@H](C)[C@H](CN(C)C(=O)Nc2ccnc(N3CCOCC3)c2)OCc2ccccc2-c2ccccc2C1=O	-5	15	110*	?	85	4	24
Cc1ccc(S(=O)(=O)N(C)C[C@H]2OCCCC[C@H](C)Oc3ccc(NC(=O)Nc4ccc5c(c4)OCO5)cc3C(=O)N([C@@H](C)CO)C[C@@H]2C)cc1	/	-72	/	/	/	/	/
CC(C)(C)[S@](=O)N1Cc2cc(C(=O)NCc3ccncc3)nc(-c3cccc(-c4ccc(C#N)cc4)c3)c2[C@@H]1CCO	/	-67	99*	103*	57	18	?
C/C=C/c1ccc2c(c1)O[C@H](CN(C)Cc1ccc(F)cc1)[C@@H](C)CN([C@@H](C)CO)S2(=O)=O	31	-6	117*	?	89	8	104*
CCc1cnc(N2[C@H](C#N)[C@H](c3ccc(-c4cccc(F)c4)cc3)[C@H]2CO)s1	12	-40	105*	105*	93	10	26*
COCC#Cc1cnc2c(c1)C(=O)N([C@@H](C)CO)C[C@H](C)[C@H](CN(C)C(C)=O)O2	-2	49	8	/	/	/	/
CCCNC(=O)[C@H]1[C@H](CO)[C@H]2Cn3c(ccc(-c4ccccc4OC)c3=O)[C@H]2N1CC	-3	2	-9	/	/	/	/
C/C=C/c1ccc2c(c1)O[C@H](CN(C)C(=O)Nc1cccc(F)c1)[C@H](C)CN([C@H](C)CO)S2(=O)=O	6	-18	105*	99*	78	21	39*
CCCC#Cc1ccc([C@H]2[C@@H](CO)N(C(=O)C3CCOCC3)[C@H]2C#N)cc1	9	-15	78	/	/	/	/
CCCNC(=O)[C@@H]1[C@@H](CO)[C@@H]2Cn3c(ccc(-c4ccccc4F)c3=O)[C@H]1N2CCC	0	5	11	/	/	/	/
SMILES	C diff growth	Pf Dd2 inh	T cruzi growth-1	T cruzi growth-2	T cruzi growth-3	NIH3T3 tox	3T3 cytotox 2
C[C@H](CO)N1C[C@H](C)[C@@H](CN(C)S(=O)(=O)c2ccc(Cl)cc2)OCCCC[C@H](C)Oc2ccc(NS(=O)(=O)c3ccc(F)cc3)cc2C1=O	5	-59	98	/	/	/	/
C[C@H]1CN([C@@H](C)CO)S(=O)(=O)c2ccc(-c3ccncc3)cc2O[C@H]1CN(C)C(=O)C1CCC1	/	-12	88	/	/	/	/
C[C@H]1CN([C@@H](C)CO)C(=O)c2cc(NC(=O)NC3CCCCC3)ccc2O[C@@H]1CN(C)Cc1ccccc1	-8	-7	3	/	/	/	/
COCC(=O)N1CCC2(CC1)CN(Cc1cccc(Cl)c1)[C@H](CO)c1[nH]c3cc(OC)ccc3c12	1	-71	/	/	/	/	/
CCCc1cn(CC[C@H]2CC[C@H](NS(=O)(=O)c3ccccc3Cl)[C@@H](CO)O2)nn1	2	-9	-27	/	/	/	/
COc1cccc(S(=O)(=O)N2CCCCN3[C@H](CO)[C@H](c4ccc(-c5cncnc5)cc4)[C@H]3C2)c1	7	9	82	/	/	/	/
COCC#Cc1ccc([C@@H]2[C@H](CO)N3CCCCN(S(=O)(=O)c4cccc(OC)c4)C[C@@H]23)cc1	-4	-45	107*	103*	38	32	45*

Screening results as filed in PubChem BioAssay.
